This is part of a sample that, as a whole, favours compounds with a hit. Of some 79,000 tested, about 15% had one in any assay. Cut-off read from the data, not from the text of the source: active = growth inhibition above about 70%; inactive = the rest.
Legend:
[1] = NCI Yeast Anticancer Drug Screen. Data for the rad50 strain (AID 155);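 note: 0% = growth of vehicle-only cultures of the same strain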; settings: S. cerevisiae rad50 strain growth inhibition; at 50.0 µM; active compounds read high
In short: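 Cells are treated with compound, grown, and their growth is then scored against vehicle-only cultures of the same repair-deficient yeast strain.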

[2] = NCI Yeast Anticancer Drug Screen. Data for the mec2-1 strain (AID 157); settings: S. cerevisiae mec2-1 strain, at 50.0 µM, active compounds read high
In short: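 Yeast mec2-1 mutant treated with compound. Readout: growth inhibition vs vehicle controls.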

[3] = NCI Yeast Anticancer Drug Screen. Data for the sgs1 mgt1 strain (AID 161);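 note: 0% = growth of cultures given vehicle only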; settings: S. cerevisiae sgs1 mgt1 strain, at 50.0 µM, active compounds read high
In short: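 Read-out: growth inhibition vs vehicle controls. Cells: mutant yeast strain deficient in DNA damage repair.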

[4] = NCI Yeast Anticancer Drug Screen. Data for the cln2 rad14 strain (AID 165);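 note: 0% = growth equal to vehicle treated cultures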; settings: S. cerevisiae cln2 rad14 strain, at 50.0 µM, active compounds read high
In short: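 cln2 rad14 yeast strain; compound exposure; growth inhibition read vs vehicle controls.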

[5] = NCI Yeast Anticancer Drug Screen. Data for the bub3 strain (AID 167); settings: S. cerevisiae bub3 mutant strain, at 50.0 µM, active compounds read high
In short: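 Part of a panel of yeast mutants defective in DNA damage repair or cell cycle regulation. Each strain is grown with compound, and inhibition is calculated relative to solvent-treated cultures.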

[6] = NCI Yeast Anticancer Drug Screen. Data for the mlh1 rad18 strain (AID 175); settings: S. cerevisiae mlh1 rad18 strain growth inhibition; at 50.0 µM; active compounds read high
In short: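 Yeast w/ defined DNA-repair lesions; compound exposure; growth vs vehicle controls → % inhibition.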

Measured: growth inhibition

CC1(C)CC2(CC(C)(C)N1O)NC(=O)OC2=O
inactive: [1] 2.5% | [2] -5.3% | [3] -1.05% | [4] -18.6% | [5] -23.1% | [6] 1.3%

C/C(=C/OS(=O)(=O)C(F)(F)F)c1ccccc1
inactive: [1] -22.3% | [2] -0.2% | [3] -3.2% | [4] -8.55% | [5] -1.5% | [6] 4.25%

N#CCCC(CCC#N)(CCC(CCC#N)(CCC#N)[N+](=O)[O-])[N+](=O)[O-]
inactive: [1] -4.05% | [2] 11% | [3] 10.8% | [4] -11.6% | [5] 8.8% | [6] 6.3%

CC(C)OC(=O)NC1CCC2CCCCC2C1 (stereo not given)
inactive: [1] 2.7% | [2] 11.5% | [3] -8.3% | [4] -19.9% | [5] 15.7% | [6] -4.75%

O=[P+](O)c1cc2c3ccccc3ccc2c2ccccc12
inactive: [1] -34.9% | [2] 11.8% | [3] 32% | [4] -12.3% | [5] 33% | [6] -0.55%

CC(C)C1CCC(=O)CC1
inactive: [1] 9.9% | [2] 0.35% | [3] -1% | [4] -12.2% | [5] 0.75% | [6] -4.9%

O=C1C=C(Nc2cc(Cl)ccc2Cl)c2ccccc2C1=O
inactive: [1] 9.75% | [2] 4.25% | [3] -8.8% | [4] 6.8% | [5] 15.2% | [6] 32.5%

OC(C(=S)N1CCOCC1)(c1ccccc1)c1ccccc1
inactive: [1] 5.35% | [2] 17.6% | [3] -5% | [4] 25.8% | [5] 17.7% | [6] -12.2%

Cn1c(=O)nc(N)n(NC(=O)CCl)c1=O
inactive: [1] 30.6% | [2] 10.3% | [3] 23.6% | [4] 9.9% | [5] -6.6% | [6] 15.4%

COc1cc(-c2cc(CCC(=O)Nc3ccccc3[N+](=O)[O-])n(-c3ccc([N+](=O)[O-])cc3[N+](=O)[O-])n2)ccc1O
inactive: [1] -5.2% | [2] -5.5% | [3] -42.7% | [4] 31.8% | [5] -4.65% | [6] -27.7%

CN1C(c2ccncc2)=NCC12CCCCC2
inactive: [1] 17.2% | [2] 7.35% | [3] 3.6% | [4] 1.05% | [5] 13.2% | [6] -1.5%

CCOC(O)(NC(=O)C(C(F)(F)F)C(F)(F)F)C(F)(F)F (stereo not given)
inactive: [1] 6.05% | [2] -18.1% | [3] -33.4% | [4] -9.45% | [5] -12.4% | [6] -26.9%

S=C(S)NCCCn1ccnc1
inactive: [1] -11.8% | [2] 23.8% | [3] -14.8% | [4] -15.9% | [5] -30.7% | [6] -0.8%

CC(C)COC(=O)N1N=NC2C3CC(=O)C(O3)C21 (stereo not given)
inactive: [1] 9.8% | [2] -9.7% | [3] -14.2% | [4] 11.6% | [5] -7.75% | [6] -4.75%

CCOC(=O)C(NC(=O)Cc1ccccc1)C1NC(C(=O)O)CS1 (stereo not given)
inactive: [1] 19.9% | [2] 1.8% | [3] 3.2% | [4] -14.8% | [5] -1.05% | [6] -13.8%

CCCCCCCCCCCCCCCCCC(C)O (stereo not given)
inactive: [1] -8.7% | [2] -13.2% | [3] -1.05% | [4] 1.85% | [5] -10.4% | [6] -10.8%

N#CCc1nc2ccccc2[nH]1
inactive: [1] 7.95% | [2] -6.95% | [3] -9.35% | [4] 3.1% | [5] 6.25% | [6] 3.3%

COc1cc2c(cc1OC)C(CC(=O)NN=C(C)C)NCC2 (stereo not given)
inactive: [1] -20.6% | [2] -19.6% | [3] -10.2% | [4] 3.1% | [5] -16.8% | [6] -34.2%

CCN(CC)C1=NS(=O)(=O)c2ccccc21
inactive: [1] 1.2% | [2] -3.65% | [3] 9.45% | [4] -11.4% | [5] 2.3% | [6] 0.5%

C=C(NC(C)=O)C(=O)CCC(N)=O
inactive: [1] -0.75% | [2] -0.7% | [3] -7.5% | [4] 1.75% | [5] 4.75% | [6] -53.7%

CCOc1ccc(-n2c(O)c(N=Nc3ccccc3OC)c(=O)n(-c3ccc(OC)cc3)c2=S)cc1
inactive: [1] 18.4% | [2] -7.9% | [3] -10.3% | [4] -10.4% | [5] -4.8% | [6] 7.05%

COc1ccc(/C=C/C(C)=O)c(OC)c1
inactive: [1] 3% | [2] -12.3% | [3] 2.15% | [4] -20.6% | [5] 0.05% | [6] -4.95%

CN(C)CCCn1c(=O)nc2n(-c3ccccc3)c3ccccc3nc-2c1=O
inactive: [1] 9.3% | [2] 4.5% | [3] -10.4% | [4] 8.75% | [5] 2.35% | [6] -44.5%

CCOC(=O)c1sc(SSc2nc(C)c(C(=O)OCC)s2)nc1C
inactive: [1] -4.4% | [2] -4.7% | [3] 2.7% | [4] 12.9% | [5] 4.75% | [6] 10.1%

COCC(=O)C(C(C)=O)C(c1ccncc1)C(C(C)=O)C(=O)COC (stereo not given)
inactive: [1] -7.75% | [2] 14.9% | [3] 6.85% | [4] -10.2% | [5] -1.6% | [6] -20.4%

COc1ccccc1C(=O)N(C)c1ccc(Cl)c(C(=O)OC(C)C)c1
inactive: [1] 30.9% | [2] 24.7% | [3] 46.4% | [4] 37.7% | [5] 44.5% | [6] 6.85%

COc1ccc(C2CC(C)(O)Oc3cc4c(cc32)OCO4)cc1 (stereo not given)
inactive: [1] 47.5% | [2] 26.3% | [3] 13.7% | [4] 43.6% | [5] 44.9% | [6] 27.1%

O=C(NCCN1CCOCC1)c1ccc(C(=O)NCCN2CCOCC2)cc1
inactive: [1] 35% | [2] 22.9% | [3] 32.6% | [4] 17.5% | [5] 1.6% | [6] 33.9%

Nc1cn(Cc2ccccc2)c(=O)n(Cc2ccccc2)c1=O
inactive: [1] -1.85% | [2] -7.85% | [3] -9.5% | [4] -57.5% | [5] 8.95% | [6] -23.6%

CC(=O)CC(=O)Nc1cc(C(F)(F)F)ccc1Cl
inactive: [1] 15.4% | [2] -25.6% | [3] -19.1% | [4] -0.3% | [5] -6.25% | [6] 3.05%

O=C(N/N=C/c1ccc(O)cc1)C1CCCO1 (stereo not given)
inactive: [1] 2.9% | [2] 26.5% | [3] -1.35% | [4] -64.2% | [5] 2.95% | [6] -9.45%

COc1ccc(C(C)O)cc1 (stereo not given)
inactive: [1] 23.2% | [2] 3.2% | [3] 6.25% | [4] 12.9% | [5] -5.65% | [6] 9.15%

CCCCCCCCCCCCn1c2nc(=O)[nH]c(=O)c-2nc2ccccc21
inactive: [1] -3.35% | [2] 3.75% | [3] -8.15% | [4] 4.25% | [5] -0.2% | [6] -26.1%

CSc1nc(C)cc(=O)n1C1OC(COC(C)=O)C(OC(C)=O)C(OC(C)=O)C1OC(C)=O (stereo not given)
inactive: [1] 20.6% | [2] -13.6% | [3] -7.35% | [4] 16.6% | [5] -30.6% | [6] 32.5%

Nc1ccc(Cl)c(Cl)c1Cl
inactive: [1] 40.5% | [2] -6.2% | [3] 52% | [4] 31% | [5] 43.3% | [6] 35.7%

CCc1cccc(CC)c1NC(=S)NC(=O)c1ccc(Br)cc1
inactive: [1] -5.3% | [2] -1.25% | [3] -7.9% | [4] 8.3% | [5] -9.5% | [6] -9.75%

O=C(Cc1nc2ccccc2nc1CC(=O)c1cccnc1)c1cccnc1
inactive: [1] 6.45% | [2] 18.4% | [3] 16.1% | [4] 23.1% | [5] -3.55% | [6] 25.9%

CC(=O)C1CCC(CCCC(C)C)CC1 (stereo not given)
inactive: [1] 13.9% | [2] -2.4% | [3] -2.75% | [4] -10.4% | [5] 2.4% | [6] 6.2%

Cc1cc(C)cc(C(=O)NCc2ccc[n+]([O-])c2)c1
inactive: [1] -10.3% | [2] -5.6% | [3] -6.35% | [4] -11.9% | [5] 0.4% | [6] 17.6%

CC(=O)OCC1OC(n2c(C)c(C(C)=O)c(-c3cccc4ccccc34)c(C#N)c2=S)C(OC(C)=O)C(OC(C)=O)C1OC(C)=O (stereo not given)
inactive: [1] 25.1% | [2] 22.4% | [3] 48% | [4] 22.1% | [5] 32.3% | [6] 33.9%
